Only some compounds are listed: those with a hit (about 1.7% of all), similar ones and a draw of the others.
CCHF vOTU inh = CCHFV vOTU protease inhibition; Pep-AMC fluorescence; inhibition, % at 11.5 µM; 370,000 tested, 0.55% active; in the data active = inhibition above about 30%; also: 0% = vehicle wells with enzyme and 100% = no enzyme wells
PriA SSB inh = inhibitors of Klebsiella pneumoniae PriA binding to SSB C-terminal tail. AlphaScreen SSBct-PriA binding, biotinylated peptide. inhibition, % at 33 µM. 430,000 tested, 0.6% active. AID 1272365; in the data active = inhibition mostly above about 37%, no sharp cut-off; inactive = mostly below about 20%;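 also: plate controls were negative control peptide for no effect and reference peptide for full effect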
SARS 3CLpro inh-1 = SARS-CoV 3CLpro protease inhibition | P0C6X7 | recombinant SARS-CoV 3CLpro, quenched FRET peptide cleavage | inhibition, % at 6 µM | 290,000 tested, 0.14% active | AID 1706; in the data active = inhibition above about 12%
VHR inh abs = inhibitors of human VHR1 phosphatase (DUSP3). inhibition, % at 13.3 µM. P51452. AID 1654. recombinant VHR phosphatase, pNPP absorbance. 290,000 tested, 0.52% active; in the data active = inhibition above about 50%
RecA intein inh = inhibitors of M. tuberculosis RecA intein splicing; P9WHJ3; cell-free RecA intein splicing, fluorescence; inhibition, % (no concentration beside the values); 290,000 tested, 0.75% active; AID 2221; in the data active = inhibition above about 30%;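 also: 0% = vehicle wells and 100% = reference inhibitor control wells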
Target sequence (P9WHJ3 whole entry, looked up): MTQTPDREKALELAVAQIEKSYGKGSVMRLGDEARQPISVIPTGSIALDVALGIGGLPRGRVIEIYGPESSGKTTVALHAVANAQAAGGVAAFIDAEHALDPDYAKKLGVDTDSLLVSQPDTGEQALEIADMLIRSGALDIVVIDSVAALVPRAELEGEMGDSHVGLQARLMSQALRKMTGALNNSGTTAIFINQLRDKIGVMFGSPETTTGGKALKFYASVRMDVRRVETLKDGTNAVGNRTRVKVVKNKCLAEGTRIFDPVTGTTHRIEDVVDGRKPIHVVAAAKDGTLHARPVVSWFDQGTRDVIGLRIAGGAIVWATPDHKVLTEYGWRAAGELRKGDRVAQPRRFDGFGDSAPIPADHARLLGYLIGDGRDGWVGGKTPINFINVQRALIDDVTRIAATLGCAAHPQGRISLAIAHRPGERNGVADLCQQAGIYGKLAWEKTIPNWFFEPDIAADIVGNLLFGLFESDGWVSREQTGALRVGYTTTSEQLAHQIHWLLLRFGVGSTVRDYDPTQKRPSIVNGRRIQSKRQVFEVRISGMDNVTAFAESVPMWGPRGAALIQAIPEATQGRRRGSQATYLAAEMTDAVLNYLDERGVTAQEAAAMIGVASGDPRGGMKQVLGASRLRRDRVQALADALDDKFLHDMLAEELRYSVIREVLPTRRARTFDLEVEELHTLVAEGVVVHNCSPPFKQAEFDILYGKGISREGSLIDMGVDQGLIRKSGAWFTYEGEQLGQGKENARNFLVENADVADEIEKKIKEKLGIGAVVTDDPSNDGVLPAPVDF
SARS 3CLpro inh-2 = SARS 3CLpro inhibition, confirmation assay; QFRET protease activity assay; shares compounds with SARS 3CLpro inh-1; inhibition, % at 6 µM; 380 tested, 36% active; AID 1879; in the data active = inhibition above about 13%
The depositor's hits bear a star; . = no result given.

SMILES	CCHF vOTU inh	PriA SSB inh	SARS 3CLpro inh-1	VHR inh abs	RecA intein inh	others
CCOC(=O)c1cc(-c2ccccc2)sc1N	9	-9	59*	18	1	SARS 3CLpro inh-2=33*
COc1ccccc1-c1cc(C(=O)NCc2cnn3c2CCCC3)[nH]n1	.	-16	.	.	.
O=Cc1c(C(=O)O)n(CC(=O)O)c2ccccc12	6	-19	13*	17	-4	SARS 3CLpro inh-2=-1
N/C(=N\S(=O)(=O)c1cc(C(F)(F)F)cc(C(F)(F)F)c1)c1ccc(Cl)cc1	23	.	14*	-2	-2	SARS 3CLpro inh-2=6
COc1cccc(NC(=S)N(Cc2ccco2)C(C)c2ccco2)c1 (stereo not drawn)	-2	-10	6	17	1
COc1cc(Cl)ccc1OCc1cc(C(=O)N2C[C@H]3CC[C@H]2C3)no1	14	-9	2	53*	2
COc1cc(CNCCc2c[nH]c3ccccc23)cc(OC)c1	-7	14	71*	16	-4	SARS 3CLpro inh-2=-5
Cc1[nH]nc2c1C(c1ccc(-c3cccc([N+](=O)[O-])c3)o1)C(C#N)=C(N)O2 (stereo not drawn)	.	-2	.	.	.
CC(=O)c1cc(-c2ccccc2)[nH]c1N1CCOCC1	1	-14	46*	30	1	SARS 3CLpro inh-2=6
COc1cccc2sc(N3CC(OC(=O)c4ccno4)C3)nc12	.	7	.	.	.
Nc1ccc2c(S(=O)(=O)O)cccc2c1S(=O)(=O)O	-18	-11	.	.	.
CNc1ccccc1C(C)(C)c1cn(-c2ccc([N+](=O)[O-])cc2)nn1	-10	10	-2	53*	.
O=C(O)COc1ccc(Br)cc1C(c1c(C(=O)O)[nH]c2ccccc12)c1c(C(=O)O)[nH]c2ccccc12	.	8	13*	2	.	SARS 3CLpro inh-2=16*
Cn1c(SCc2nc3ccccc3[nH]2)nnc1-c1cccs1	-13	4	-3	8	0
COC(=O)c1sc2ccccc2c1NC(=O)Cc1ccc(Cl)s1	.	-10	.	.	.
Cc1cc(C(=O)CCl)c(C)n1-c1cccc([N+](=O)[O-])c1	2	-21	20*	22	6	SARS 3CLpro inh-2=60*
COc1ccc(-c2cc3c(=O)n(CC(=O)Nc4cccc(Cl)c4)nc(C)n3n2)cc1	-2	44*	-2	3	0
CC(C)CCSc1cc(NCCO)c([N+](=O)[O-])c2nonc12	16	-4	2	6	9
COc1ccc2nc(-c3ccc(C)c(NS(=O)(=O)c4cc(F)ccc4OC)c3)cn2n1	.	3	.	.	.
O=C(Nc1ccccc1N1CCN(C(=O)c2ccc(Cl)cc2)CC1)c1cccc([N+](=O)[O-])c1	-7	9	14*	-3	6	SARS 3CLpro inh-2=-1
O=C(NNc1ccc(Cl)cc1)c1c(F)cccc1Cl	2	-5	-1	27	1
Cn1cnnc1SCc1ccc(O)c2ncccc12	.	125*	.	.	.
CC(=O)NC1C(=O)N(CCN2CCOCC2)c2ccc(Br)cc21 (stereo not drawn)	-1	-3	14*	-22	51*	SARS 3CLpro inh-2=47*
NNC(=O)CN1C(CN2CCOCC2)=Nc2ccc(Br)cc2C1c1ccccc1 (stereo not drawn)	-5	6	21*	12	2	SARS 3CLpro inh-2=-1
COc1cc(/C=N/NC(=O)/C(=C\c2ccc3c(c2)OCO3)NC(=O)c2ccccc2)ccc1O	11	.	13*	13	-1	SARS 3CLpro inh-2=2
SMILES	CCHF vOTU inh	PriA SSB inh	SARS 3CLpro inh-1	VHR inh abs	RecA intein inh	others
O=C1c2ccccc2C(=O)c2c1cccc2N(CCO)CCO	-4	33	-5	1	5
Cc1ccc(-c2cc(C(=O)N3CCC(NC(=O)c4cccc(N(C)C)c4)CC3)[nH]n2)c(C)c1	.	48*	.	.	.
COC(=O)Cc1c(C)c2ccc(OCC(=O)N(C)C)cc2oc1=O	-62	-2	3	51*	3
O=C(CC1CCCCN1S(=O)(=O)c1ccccc1)NCc1ccccn1 (stereo not drawn)	.	34	.	.	.
O=C(COc1ccccc1F)NCCOc1ccc2c(c1)OCO2	.	9	.	.	.
COc1ccc(-c2cc(-c3ccccc3)c3cc(Cl)ccc3n2)cc1OC	.	-11	.	.	.
Nc1ccc(N2CCCCC2)cc1N1CCCCC1	15	63*	-3	14	13
O=C(c1ccsc1)N1CCC(c2ccsc2)CC1	.	-4	.	.	.
Cc1cccc(NC(=S)NN2CCOCC2)c1C	15	-14	13*	-21	6	SARS 3CLpro inh-2=0
COc1ccc(C2c3c(ncn(Cc4ccco4)c3=N)Oc3ccc4ccccc4c32)cc1 (stereo not drawn)	18	11	0	15	29
Cc1ccc(NC(=O)CCC(=O)NNC(=O)C(c2ccccc2)c2ccccc2)c(C)c1	-8	-19	14*	17	.	SARS 3CLpro inh-2=0
Cc1cc(O)ccc1Nc1nc(-c2cccnc2)cs1	-10	-8	-3	5	2
Cc1nc(SCC(=O)Nc2ccc(Cl)cc2[N+](=O)[O-])nc(C)c1C	-3	39*	4	1	2
Cn1c(=NC(=O)CN2C(=O)c3ccccc3C2=O)sc2cc3c(cc21)OCO3	.	-1	.	.	.
CSc1ccccc1NC(=O)C(=O)NCCc1ccc2c(c1)CCCN2C	.	15	.	.	.
CCOC1(OCC)C(c2ccc(N)cc2)C(C#N)(C#N)C1(OCC)OCC (stereo not drawn)	13	-2	1	30	.
CC(C)(C)OC(=O)NCc1ccc(CNC(=O)c2[nH]cnc2C(=O)N[C@@H](Cc2ccccc2)C(=O)OCc2ccccc2)cc1	23	-9	14*	24	3	SARS 3CLpro inh-2=8
COc1cc(C)c(N(C(C)=O)c2ccccc2)c(C)c1	1	-21	-2	15	10
O=C(NC(NC(=S)Nc1cccc(Cl)c1)C(Cl)(Cl)Cl)OCc1ccccc1 (stereo not drawn)	-6	-5	13*	21	14	SARS 3CLpro inh-2=6
CCOc1cccc(C=NNC(=O)c2cccnc2)c1O	.	2	.	.	.
Cc1ccc(C(=O)O)cc1NC(=S)NC(=O)c1ccc(COc2ccccc2)cc1	1	2	16*	-2	12	SARS 3CLpro inh-2=13*
COc1ccccc1OCCCCN1CCCCC1	-9	-9	-8	51*	2
COC(=O)c1ccc(NC(=O)Cn2cc(-c3nnc(-c4ccco4)o3)c3ccccc32)cc1	.	-2	.	.	.
CCCn1nnc(NC(=O)COc2ccc(C3CCCCC3)cc2)n1	-7	-5	14*	22	5	SARS 3CLpro inh-2=1
O=C(CCl)NCc1c(Cl)cccc1-n1cccc1	10	7	3	24	46*
SMILES	CCHF vOTU inh	PriA SSB inh	SARS 3CLpro inh-1	VHR inh abs	RecA intein inh	others
CCOC(=O)c1c(C)oc2c1c(C=NCCc1ccc(OC)c(OC)c1)c(O)c1ccccc12	.	7	.	.	.
NS(=O)(=O)c1ccc(Cc2ncc(C(F)(F)F)cc2Cl)s1	2	-3	0	-2	2
CSc1cccc(NC(=O)CN(C)c2nc3c(Cl)cccc3s2)c1	.	-12	.	.	.
O=C(CN1CC(=O)Oc2ccccc21)OCC(=O)c1ccc(Br)cc1	-1	86*	-4	.	0
Cc1ccc(S(=O)(=O)Nc2nc3ccc(N)cc3s2)cc1	16	3	0	47	0
Cc1cc(Nc2ccc(NC(=O)Cc3c[nH]c4ccccc34)cc2)nc(N2CCCC2)n1	.	45*	.	.	.
O=C(Nc1ccc(C(F)(F)F)cc1)N(Cc1ccco1)C1CCOCC1	.	-69	.	.	.
COc1cc(OC)cc(C(=O)Nc2cccc(NC(=O)c3ccccc3)c2)c1	23	-8	-5	-2	4
O=S(=O)(Nc1nccs1)c1ccc(Br)cc1	7	-2	1	10	2
COCCN1CCCc2ccc(NS(=O)(=O)c3ccc4c(c3)OCCO4)cc21	.	22	.	.	.
Cc1ccc(OCc2ccc(-c3nc(C#N)c(N4CCCCC4)o3)o2)cc1	.	82*	.	.	.
CCOC(=O)c1ccc(NC(=O)CN2C(=O)C(CC)SC(CC)C2=O)cc1 (stereo not drawn)	3	-8	13*	16	2	SARS 3CLpro inh-2=-2
CCc1ccc(S(=O)(=O)NCc2nn(CCN3CCCC3)c(=O)c3ccccc23)s1	.	44*	.	.	.
CSc1ccc(-c2noc(CN3C(=O)COc4cc(Cl)ccc43)n2)cc1	.	-5	.	.	.
COc1ccc2ccccc2c1C1N(c2ccccc2)CCN1c1ccccc1	.	0	.	.	.

Screening results (PubChem BioAssay)
